Source: PubChem BioAssay
Compounds with a hit are over-represented: about 7.1% of the library has one in this group of screens.
IL-1B inflam inh: qHTS for Inhibitors of Inflammasome Signaling: IL-1-beta AlphaLISA Primary Screen. hit rate 4.7% among 360,000. AID 743279, 2014. THP-1 LPS/ATP IL-1B secretion, AlphaLISA, 16 h; hits give low values. activity change, % at 57.5 µM; in the data active = activity change below about -50%; inconclusive = mostly about -30% to -49%; also: % is scaled to controls: 0 for no effect and ±100 for the full control effect
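Secreted IL-1B measured by AlphaLISA bead assay after 16 h compound exposure of THP-1 cells; compounds (final up to 57.5 uM) added 1 h before LPS (250 ng/mL) and ATP (1.25 mM) stimulation; lower signal means less secretion.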
PINK1 modulator: A Quantitative High throughput Screen to Identify Chemical Modulators of PINK1 Expression | PINK1 immunofluorescence, high-content cytometry, 24 h | Potency, µM (doses to about 76.6 µM), inactives show top-dose activation (PINK1 increase), most hits filed as activators | hit rate 0.2% among 410,000; active = well fitted activation curve with a large enough effect; inconclusive = small, poorly fitted or top-dose-only effect; cell line not stated here; also: potency is read from the fitted curve at half-maximal effect; % of control where 0% means no effect; nearly all actives have a fitted effect of over 65% in size
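Cells are seeded, rested 12 hours, then given compound at five concentrations or DMSO for 24 hours. After fixation, blocking and antibody staining, PINK1 amount and mitochondrial localization are scored; CCCP serves as control.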
ATXN2 expr inh: Primary qHTS for Inhibitors of ATXN expression; HEK-293 ATXN2-luciferase reporter, luminescence, 24 h; Potency, µM (titrated, usually from 57 µM), for the others: at the highest dose activity change, negative = inhibition, most hits filed as inhibitors; hit rate 0.72% among 360,000; AID 1745845, 2022; also: potency is read from the fitted curve at half-maximal effect; % is scaled to controls: 0 for no effect and ±100 for the full control effect; nearly all actives have a fitted effect of over 55% in size
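qHTS (up to 57 uM final) was run with 24 h compound exposure of reporter cells at 37 °C. Each well was multiplexed: SteadyGlo luminescence measured ATXN2-luciferase expression after a fluorogenic Gly-Phe-AFC viability readout (25 uM final).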
SW480 rerep: A quantitative high throughput screen for small molecules that induce DNA re-replication in SW480 colon adenocarcinoma cells; SW480 DNA re-replication, Hoechst DNA content imaging, 48 h; Potency, µM (titrated, usually from 46.1 µM), for the others: top-dose re-replication activation, hits mostly activators; hit rate 1.8% among 340,000; AID 624297, 2012; also: potency is read from the fitted curve at half-maximal effect; % of control where 0% means no effect; nearly all actives have a fitted effect of over 55% in size
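DNA re-replication was detected as more nuclei of elevated Hoechst intensity after 48 hr exposure to compound (23 nL pinned per well of 250 cells).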
MCF10A rerep: A quantitative high throughput screen for small molecules that induce DNA re-replication in MCF 10a normal breast cells | MCF 10A DNA re-replication, Hoechst nuclear intensity, 48 h | Potency, µM (titrated, usually from 46.1 µM), inactives show top-dose activity, positive = re-replication, most hits filed as activators | hit rate 2.9% among 350,000; also: potency is read from the fitted curve at half-maximal effect; % of control where 0% means no effect; nearly all actives have a fitted effect of over 50% in size
ATXN viability: Viability Counterscreen for Primary qHTS for Inhibitors of ATXN expression; S2 cells (HEK-293 line with an ATXN2-luciferase reporter) viability, CellTiter-Fluor protease fluorescence, 24 h; Potency, µM (titrated, usually from 56.7 µM), hits mostly cytotoxic; hit rate 0.49% among 400,000; AID 651635, 2014; also: potency is read from the fitted curve at half-maximal effect; nearly all actives have a fitted effect of over 40% in size
* marks the source's active call; other numbers are inactive results; i = inactive; ? = inconclusive; . = not tested or not shown; [ ] = remark or other dose. Unless noted, calls follow the shape of the dose curve; as a rule, active = well fitted curve in the direction sought with a large enough effect; inconclusive = small, poorly fitted or top-dose-only effect, or another doubt; inactive = no such curve, though single readings can be large; an effect the other way counts as inactive or inconclusive.

SMILES	IL-1B inflam inh	PINK1 modulator	ATXN2 expr inh	SW480 rerep	MCF10A rerep	ATXN viability
Cc1ccc(C2c3c(oc4ccccc4c3=O)C(=O)N2c2nnc(C)s2)cc1 (configuration not stated)	.	2.8%	.	.	.	.
O=C(CCCCCNc1nc(=S)[nH]c2ccccc12)NCCc1ccc(Cl)cc1	-1.1	4.1%	?	17.4%	?	i
COc1ccccc1CNCC(O)(c1ccc(Cl)cc1)c1ccc(Cl)cc1	?	?	?	14.6µM*	?	i
COc1cc(NC(=O)Cc2noc3ccccc23)cc(OC)c1OC	.	-0.6%	3.9%	.	.	i
COc1cccc(N(CC(=O)N2CCCCCC2)S(C)(=O)=O)c1	-0.3	2.8%	-23.2%	-11.2%	0.82µM*	.
C[C@@]12C(=O)Nc3ccc(Br)cc3C(=O)N1[C@H]1c3cc(Cl)ccc3OC[C@@H]1[C@@H]2c1ccccc1	-15.7	2.4%	-9.4%	8.2%	8.6%	i
O=C(NC(=S)Nc1ccc(S(=O)(=O)Nc2ncccn2)cc1)c1ccc(Br)cc1	22.5	-0.1%	-8.1%	18.4µM*	2.0%	i
Cc1cc(C)c2c(N)c(C(=O)N/N=C/c3cccs3)sc2n1	.	25.1µM*	45.1%	?	18.4µM*	.
NC(=S)N/N=C/c1coc2c(ccc3ccccc32)c1=O	1.0	-3.2%	2.8%	15.6%	-4.1%	i
O=C(COc1ccccc1)NC1CCCc2ccccc21 (configuration not stated)	5.0	0.5%	-8.4%	-3.1%	13.1%	i
CCCCCCC[C@@H](C/C=C/CCC(=O)N(C)C/C(=C/Cl)C/C(=C\C(=O)N1CC(OC)=CC1=O)OC)OC	105.9	9.3%	?	?	?	22.4µM*
CCOc1ccc(NC(=O)C2CCN(c3nnc(C)c4c(C)n(-c5ccccc5)nc34)CC2)cc1	.	-0.1%	-13.7%	.	.	i
CCCOc1ccc(-c2nn(-c3ccccc3)cc2C2NC(=O)NC(C)=C2C(=O)OC)cc1C (configuration not stated)	.	2.5%	21.6%	.	.	i
CCN(CC)c1ccc(/C=N/OCC(=O)N2CCCc3ccccc32)cc1	?	?	-3.8%	17.4%	16.4µM*	i
CCOCCCn1c(=NC(C)=O)c(C(=O)OCC)cc2c(=O)n3ccccc3nc21	12.2	-3.3%	4.8%	?	1.2%	i
Nc1ccc(S(=O)(=O)NC2(C(F)(F)F)NC(=O)N(c3cccc(Cl)c3)C2=O)cc1 (configuration not stated)	.	-1.2%	-4.6%	.	.	i
CCCCc1ccc(/C(C)=N/Nc2cc(N3CCOCC3)nc(C)n2)cc1	-8.6	?	.	?	20.6µM*	.
Cc1ccc(C(=O)c2sc(Nc3ccccc3)c(S(=O)(=O)c3ccccc3)c2N)c(C)c1	.	1.7%	-3.2%	.	.	i
COc1cc2nc(C3CCC3)nc(N3CCN(c4ccccc4OC)CC3)c2cc1OC	-24.7	-4.6%	-19.4%	?	?	?
COc1ccc(OC)c(CN2C(=O)CSCC2(C)C(=O)Nc2c(C)cccc2C)c1 (configuration not stated)	-66.5*	.	.	.	.	.
Cc1nc(N/N=C/c2ccc(O)cc2O)cc(N2CCOCC2)n1	-99.1*	-0.4%	?	?	?	i
NNC(=O)c1[nH]c2ccc(Cl)cc2c1-c1ccccc1	26.5	2.0%	-17.7%	?	9.2µM*	i
CC(C)(C)OC(=O)N1CCC(c2c(C(=O)N3CCN(c4ccccc4F)CC3)cnn2-c2ccccc2Cl)CC1	.	-0.3%	.	.	.	.
c1ccc(CNc2nc(NCc3cccs3)nc3ccsc23)cc1	-57.1*	?	-6.9%	.	.	?
CCOC(=O)C1CCCN(C(=O)c2ccc3c(c2)sc2nc(-c4cccc(OC)c4)cn23)C1 (configuration not stated)	.	-0.6%	.	.	.	.
SMILES	IL-1B inflam inh	PINK1 modulator	ATXN2 expr inh	SW480 rerep	MCF10A rerep	ATXN viability
Cc1c(C(=O)NCC(C)(C)N2CCOCC2)cnn1-c1ncc2c(n1)-c1ccccc1CCC2	.	0.6%	.	.	.	i
CCC(=O)OCC(=O)C1(OC(=O)CC)[C@H](C)C[C@H]2[C@H]3[C@H]([C@@H](O)C[C@@]21C)[C@@]1(C)C=CC(=O)C=C1C[C@H]3Cl (some centres not stated)	-51.0*	4.4%	-13.9%	?	0.8%	i
Oc1ccccc1/C=N/Nc1cc(N2CCCC2)nc(N2CCCC2)n1	-103.2*	?	-17.3%	?	18.4µM*	?
CCOC(=O)c1cc(S(=O)(=O)Nc2ccccc2OCC)[nH]n1	.	1.7%	4.1%	.	.	i
O=c1cccccc1NCc1ccccc1	0.0	.	.	-27.7%	1.5%	.
C#CC(=O)N(c1cc(OC)ccc1OC)C(C(=O)NC1CCCC1)c1cccs1 (configuration not stated)	-120.2*	-3.4%	?	0.146µM*	25.8%	31.6µM*
O=C(c1cccc2ccccc12)N1CCN=C1SCc1ccc([N+](=O)[O-])cc1	-64.8*	-0.2%	-20.1%	0.2%	-5.7%	i
CC(C)Cn1nc(NC(=O)c2cccs2)c2cc3ccccc3nc21	-0.4	0.5%	.	16.4µM*	?	.
CC(=O)N1CCc2cc(Br)cc(S(=O)(=O)NCCc3cccc(C)c3)c21	.	0.7%	.	.	.	.
C#CC(=O)N(c1ccc(OC)cc1OC)C(C(=O)NC1CCCC1)c1cccs1 (configuration not stated)	-102.4*	-1.1%	1.78µM*	?	?	.
CC1(Cc2ccc(Cl)cc2)C(=O)Nc2ccc(S(=O)(=O)NC3CCCCC3)cc21 (configuration not stated)	-7.8	-0.2%	?	.	.	?
O=C(Nc1nnc(C2CC2)o1)c1ccc(S(=O)(=O)N2CCCc3ccccc32)cc1	27.6	2.5%	15.8µM*	3.9%	10.1%	?
Cc1ccc(NC(=O)c2cc(-c3cccs3)nc3ccccc23)c(C)c1	.	6.4%	-9.3%	.	.	i
COc1ccc(C2C3=C(CC(C)(C)CC3=O)Oc3ncn(Cc4ccccc4)c(=N)c32)cc1 (configuration not stated)	-54.8*	43.2%[38.3 µM]	-25.2%	?	16.4µM*	?
COc1ccc(Nc2ncc(C(=O)N3CCN(c4ccc(OC)cc4)CC3)c3ccccc23)cc1	.	0.1%	?	.	.	?
